Experimental findings from PubChem BioAssay (EPA / NIEHS) are described below.

Experiment [1] has as its system turtle Estrogen Receptor (ERa), gene 101933533. The experiment is described as follows: ATG_trERa_XSP2: Attagene TRANS-FACTORIAL Multi-Species (XSP2) HepG2 Assay for turtle Estrogen Receptor (ERa) (AID 2283812).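 Also: human HepG2 liver cells transiently expressing turtle ERa-Gal4 chimeric receptor; actives raise reporter signal above DMSO so AC50 reflects agonist activity.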 The procedure, abridged:
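HepG2 cells transiently transfected with GAL4-UAS reporter units expressing turtle ERa-Gal4 chimera. Reporter mRNA measured after 24 h dosing by RT-PCR, fluorescent labelling and capillary electrophoresis; gain of signal fitted versus DMSO.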

Experiment [2] has as its target Estrogen receptor beta (Homo sapiens) (UniProt Q92731). The experiment is described as follows: ATG_hERb_XSP2: Attagene TRANS-FACTORIAL Multi-Species (XSP2) HepG2 Assay for human Estrogen Receptor (ERb) (AID 2283813).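 Also: actives raise reporter mRNA above DMSO so AC50 reflects agonist induction.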 The procedure, abridged: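 HepG2 cells transiently transfected with GAL4-UAS reporter units and chimeric human ERb-Gal4, 24 h exposure. Reporter mRNA quantified by RT-PCR with FAM labelling, HpaI digestion and capillary electrophoresis; gain of signal versus DMSO.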

The target of experiment [3] is GAL4 Transcription Factor (Internal Marker), GAL4 (gene 855828) (UniProt P04386). The experiment is described as follows: ATG_GAL4_XSP2: Attagene TRANS-FACTORIAL Multi-Species (XSP2) HepG2 Assay for GAL4 Transcription Factor (Internal Marker) (AID 2283814).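 Also: GAL4 reporter mRNA background control in MRTU transfected cells not a receptor target.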 The procedure, abridged:
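HepG2 cells transiently transfected with GAL4-UAS reporter units, stimulated with 3 nM 6-alpha-fluorotestosterone plus 1.5 nM norgestrel, dosed 24 h. Reporter mRNA by RT-PCR/capillary electrophoresis; gain-of-signal fit versus DMSO, background control.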

Experiment [4] addresses zebrafish Estrogen Receptor (ER1), esr1 (gene 259252) (UniProt P57717). The experiment is described as follows: ATG_zfER1_XSP2: Attagene TRANS-FACTORIAL Multi-Species (XSP2) HepG2 Assay for zebrafish Estrogen Receptor (ER1) (AID 2283816). The gist of the method:
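HepG2 cells transiently transfected with a GAL4-UAS reporter and a chimeric zebrafish ER1-Gal4 construct, dosed 24 h. Reporter mRNA quantified by RT-PCR, labelling, HpaI digestion and capillary electrophoresis, relative to DMSO.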

Experiment [5] has as its target chicken Estrogen Receptor (ERa), ESR1 (gene 396099) (UniProt P06212). The experiment is described as follows: ATG_chERa_XSP2: Attagene TRANS-FACTORIAL Multi-Species (XSP2) HepG2 Assay for chicken Estrogen Receptor (ERa) (AID 2283817).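 Also: actives raise reporter signal above DMSO so AC50 reflects ER activation.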 The procedure, abridged:
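HepG2 cells transiently transfected with multiplexed GAL4-UAS reporter units expressing chimeric chicken ERa-Gal4; 24 h compound exposure. Reporter mRNA measured by RT-PCR with 6-FAM labelling, HpaI digestion and capillary electrophoresis; gain-of-signal fitted versus DMSO.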

Experiment [6] relates to zebrafish Estrogen Receptor (ER2a), gene 317734. The experiment is described as follows: ATG_zfER2a_XSP2: Attagene TRANS-FACTORIAL Multi-Species (XSP2) HepG2 Assay for zebrafish Estrogen Receptor (ER2a) (AID 2283818).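 Also: hits raise reporter mRNA so AC50 reflects activation of zebrafish ER2a.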 The procedure, abridged:
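HepG2 cells transiently transfected with GAL4-UAS reporter units and chimeric zebrafish ER2a-Gal4, exposed 24 h; medium contains 3 nM 6-alpha-fluorotestosterone and 1.5 nM norgestrel. Reporter mRNA quantified by RT-PCR, HpaI digestion, capillary electrophoresis; gain versus DMSO.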

Experiment [7] has as its system frog Estrogen Receptor (ER), gene 398734. The experiment is described as follows: ATG_frER1_XSP2: Attagene TRANS-FACTORIAL Multi-Species (XSP2) HepG2 Assay for frog Estrogen Receptor (ER) (AID 2283821).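 Also: hits raise reporter mRNA above DMSO baseline so potency means agonist or activator.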 The gist of the method: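 HepG2, transient MRTU transfection, chimeric NR-GAL4/UAS reporters; 24 h compound exposure, 24-well. Readout: reporter mRNA via RT-PCR + capillary electrophoresis, fluorescence. Positive fit vs DMSO baseline.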

Experiment [8] in a line: ATG_M_19_XSP2: Attagene TRANS-FACTORIAL Multi-Species (XSP2) HepG2 Assay for M32 Transcription Factor (Internal Marker) (AID 2283822). The procedure, abridged:
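Internal background marker in a multi-species nuclear receptor TRANS panel: transfected HepG2 cells exposed 24 h, with 3 nM 6-alpha-fluorotestosterone and 1.5 nM norgestrel present. Readout is RT-PCR of reporter transcripts resolved by capillary electrophoresis, gain-of-signal versus DMSO.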

Experiment [9] is described as follows: ATG_M_06_XSP2: Attagene TRANS-FACTORIAL Multi-Species (XSP2) HepG2 Assay for M06 Transcription Factor (Internal Marker) (AID 2283811).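 Also: hits are increases in signal above the DMSO baseline.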 The procedure, abridged:
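HepG2 cells transiently transfected with GAL4-UAS multi-reporter constructs, dosed 24 h with 3 nM 6-alpha-fluorotestosterone plus 1.5 nM norgestrel present to stimulate androgen receptor. Reporter mRNA quantified by RT-PCR, 6-FAM labelling, HpaI digestion and capillary electrophoresis; gain-of-signal fitted versus DMSO baseline.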

For experiment [10], the target named is human Androgen Receptor (AR), AR (gene 367) (UniProt P10275). The experiment is described as follows: ATG_hAR_XSP2: Attagene TRANS-FACTORIAL Multi-Species (XSP2) HepG2 Assay for human Androgen Receptor (AR) (AID 2283820). As for the experimental part: ATG_XSP2_multi-species_TRANS is a cell-based, multiplexed assay created by modifying the existing Attagene TRANS-FACTORIAL system to include a panel of nuclear receptors from some or all the following species: human (Homo sapiens), mouse (Mus musculus), frog (Xenopus laevis), zebrafish (Danio rerio), chicken (Gallus gallus), and turtle (Chrysemys picta). The ECOTOX-FACTORIAL format uses HepG2, a human liver cell line, with measurements taken at 24 hours after chemical dosing in a 24-well plate. Xsp2 included 3 nM 6-alpha-fluorotestosterone and 1.5 nM norgestrel to stimulate the androgen receptor.ATG_hAR_XSP2 is one of 29 assay components measured or calculated from the ATG_XSP2_multi-species_TRANS assay. It is designed to make measurements of mRNA induction, a form of inducible reporter, as detected with fluorescence intensity signals by Reverse transcription polymerase chain reaction (RT-PCR) and Capillary electrophoresis technology.The assay endpoint ATG_hAR_XSP2 was analyzed in the positive analysis fitting direction relative to DMSO as the negative control and baseline of activity. […] Furthermore, this assay endpoint can be referred to as a primary readout, because this assay has produced multiple assay endpoints where this one serves a reporter gene function. […]
Sequence of human Androgen Receptor (AR), AR (gene 367) (P10275 whole entry, looked up): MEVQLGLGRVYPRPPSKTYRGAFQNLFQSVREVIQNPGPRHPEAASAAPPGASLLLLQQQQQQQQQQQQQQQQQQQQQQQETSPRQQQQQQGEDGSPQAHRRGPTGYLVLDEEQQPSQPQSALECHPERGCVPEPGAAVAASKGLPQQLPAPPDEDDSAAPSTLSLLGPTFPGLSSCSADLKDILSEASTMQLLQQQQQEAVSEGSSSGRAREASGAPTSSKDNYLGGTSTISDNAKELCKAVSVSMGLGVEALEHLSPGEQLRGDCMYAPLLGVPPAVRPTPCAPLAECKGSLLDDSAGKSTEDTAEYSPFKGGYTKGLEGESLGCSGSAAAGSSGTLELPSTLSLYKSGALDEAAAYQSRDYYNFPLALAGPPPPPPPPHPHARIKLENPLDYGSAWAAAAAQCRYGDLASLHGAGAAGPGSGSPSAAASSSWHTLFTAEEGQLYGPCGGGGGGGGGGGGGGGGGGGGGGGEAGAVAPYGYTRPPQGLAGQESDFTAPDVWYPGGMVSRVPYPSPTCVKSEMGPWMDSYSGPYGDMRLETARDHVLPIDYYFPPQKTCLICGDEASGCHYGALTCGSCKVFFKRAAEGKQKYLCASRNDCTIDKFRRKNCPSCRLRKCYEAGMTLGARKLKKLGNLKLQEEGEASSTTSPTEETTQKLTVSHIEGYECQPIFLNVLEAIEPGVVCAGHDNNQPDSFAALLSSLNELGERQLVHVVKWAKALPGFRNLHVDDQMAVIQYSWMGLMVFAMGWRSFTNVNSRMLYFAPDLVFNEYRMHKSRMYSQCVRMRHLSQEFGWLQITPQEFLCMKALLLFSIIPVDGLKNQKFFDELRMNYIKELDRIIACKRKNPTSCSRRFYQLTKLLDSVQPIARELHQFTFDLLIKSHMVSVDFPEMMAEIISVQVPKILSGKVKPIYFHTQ

“And” between values parts separate entries of the source, which are not always exact repeats. Equal entries are not always repeated. Results filed as inconclusive are left out. More than one record can exist for a structure, and the calls need not agree. The source made the active and inactive calls. The calls were made as follows: active = hit-call score of the fitted dose curve at least 0.9, where 1 is the maximum; inconclusive = response in the unintended direction; inactive = score below 0.9.

Sequence of chicken Estrogen Receptor (ERa), ESR1 (gene 396099) (P06212 whole entry, looked up, the tested form may be a part): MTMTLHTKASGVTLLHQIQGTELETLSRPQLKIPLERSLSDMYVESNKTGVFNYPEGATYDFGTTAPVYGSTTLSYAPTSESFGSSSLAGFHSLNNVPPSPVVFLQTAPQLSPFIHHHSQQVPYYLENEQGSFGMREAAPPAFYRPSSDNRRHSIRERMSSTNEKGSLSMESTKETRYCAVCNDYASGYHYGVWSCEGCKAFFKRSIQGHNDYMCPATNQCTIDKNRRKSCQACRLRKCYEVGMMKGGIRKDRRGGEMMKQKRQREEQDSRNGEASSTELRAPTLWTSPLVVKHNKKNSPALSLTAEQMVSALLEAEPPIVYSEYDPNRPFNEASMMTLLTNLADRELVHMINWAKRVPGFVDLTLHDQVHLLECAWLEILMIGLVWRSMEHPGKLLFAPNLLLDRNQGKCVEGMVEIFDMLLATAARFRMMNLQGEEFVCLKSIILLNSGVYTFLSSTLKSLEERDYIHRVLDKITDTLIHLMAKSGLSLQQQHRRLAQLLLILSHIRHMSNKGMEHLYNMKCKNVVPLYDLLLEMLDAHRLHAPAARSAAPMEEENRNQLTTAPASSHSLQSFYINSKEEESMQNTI
Sequence of zebrafish Estrogen Receptor (ER1), esr1 (gene 259252) (P57717 whole entry, looked up, the tested form may be a part): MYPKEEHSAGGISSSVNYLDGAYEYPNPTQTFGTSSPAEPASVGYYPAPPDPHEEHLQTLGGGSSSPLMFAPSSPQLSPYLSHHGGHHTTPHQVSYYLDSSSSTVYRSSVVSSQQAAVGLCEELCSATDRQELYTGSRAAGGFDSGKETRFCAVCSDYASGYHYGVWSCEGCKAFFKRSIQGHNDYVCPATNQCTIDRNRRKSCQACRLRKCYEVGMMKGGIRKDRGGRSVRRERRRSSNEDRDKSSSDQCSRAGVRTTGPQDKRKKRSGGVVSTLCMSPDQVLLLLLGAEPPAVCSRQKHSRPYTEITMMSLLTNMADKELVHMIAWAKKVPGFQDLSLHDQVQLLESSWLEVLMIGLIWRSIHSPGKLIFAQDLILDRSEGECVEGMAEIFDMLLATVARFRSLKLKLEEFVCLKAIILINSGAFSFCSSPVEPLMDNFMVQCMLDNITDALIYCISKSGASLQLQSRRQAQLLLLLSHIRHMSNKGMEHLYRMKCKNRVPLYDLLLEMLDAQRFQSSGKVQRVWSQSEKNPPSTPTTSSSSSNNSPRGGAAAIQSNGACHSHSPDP
Sequence of Estrogen receptor beta (Homo sapiens) (Q92731 whole entry, looked up, the tested form may be a part): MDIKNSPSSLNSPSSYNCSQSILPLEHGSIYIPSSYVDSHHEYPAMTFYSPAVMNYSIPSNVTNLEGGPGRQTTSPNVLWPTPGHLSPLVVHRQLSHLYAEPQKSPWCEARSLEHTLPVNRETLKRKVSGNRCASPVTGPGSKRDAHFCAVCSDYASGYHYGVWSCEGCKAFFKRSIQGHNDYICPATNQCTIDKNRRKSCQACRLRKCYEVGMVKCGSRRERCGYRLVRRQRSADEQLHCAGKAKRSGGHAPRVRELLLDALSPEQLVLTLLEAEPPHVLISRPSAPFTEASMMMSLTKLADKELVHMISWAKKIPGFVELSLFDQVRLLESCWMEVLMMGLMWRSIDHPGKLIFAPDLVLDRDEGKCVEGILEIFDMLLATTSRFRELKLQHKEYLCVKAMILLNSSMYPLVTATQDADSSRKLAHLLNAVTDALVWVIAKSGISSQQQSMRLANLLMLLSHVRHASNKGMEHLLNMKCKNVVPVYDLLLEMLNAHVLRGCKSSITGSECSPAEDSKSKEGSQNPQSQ
Sequence of GAL4 Transcription Factor (Internal Marker), GAL4 (gene 855828) (P04386 whole entry, looked up, the tested form may be a part): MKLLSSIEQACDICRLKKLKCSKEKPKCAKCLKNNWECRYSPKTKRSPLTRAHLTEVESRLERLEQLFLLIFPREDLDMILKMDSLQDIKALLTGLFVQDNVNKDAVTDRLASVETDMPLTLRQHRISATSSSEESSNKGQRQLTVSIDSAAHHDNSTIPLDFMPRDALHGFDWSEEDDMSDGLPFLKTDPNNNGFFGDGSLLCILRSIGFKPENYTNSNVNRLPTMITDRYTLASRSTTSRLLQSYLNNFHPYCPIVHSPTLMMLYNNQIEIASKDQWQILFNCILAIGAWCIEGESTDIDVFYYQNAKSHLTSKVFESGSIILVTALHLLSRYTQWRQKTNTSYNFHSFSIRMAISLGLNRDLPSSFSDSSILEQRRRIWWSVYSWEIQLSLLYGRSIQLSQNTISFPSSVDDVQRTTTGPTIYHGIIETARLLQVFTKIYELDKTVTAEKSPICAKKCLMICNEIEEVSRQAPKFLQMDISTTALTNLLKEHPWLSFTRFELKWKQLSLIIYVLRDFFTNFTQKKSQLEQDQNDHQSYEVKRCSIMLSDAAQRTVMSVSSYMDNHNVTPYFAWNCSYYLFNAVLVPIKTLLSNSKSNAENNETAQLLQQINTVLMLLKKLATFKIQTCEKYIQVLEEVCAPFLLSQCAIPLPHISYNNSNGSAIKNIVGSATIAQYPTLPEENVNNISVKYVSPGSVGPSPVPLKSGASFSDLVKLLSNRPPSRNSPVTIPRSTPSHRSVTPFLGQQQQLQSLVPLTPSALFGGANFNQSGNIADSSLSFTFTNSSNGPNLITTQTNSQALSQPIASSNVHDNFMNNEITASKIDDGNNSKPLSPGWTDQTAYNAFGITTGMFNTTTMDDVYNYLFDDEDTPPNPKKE

Usually AC50 stands for the concentration at which the activity in the assay is half-maximal. On to `CC(=O)[C@@]1(O)CC[C@H]2[C@@H]3CCC4=CC(=O)CC[C@]4(C)[C@H]3CC[C@@]21C`, for which the AC50 in experiment [1] is 37.4 µM (active) and 11.9 µM (active); in [2] it was 100 µM (active); in experiment [5], 38.3 µM (active) and 14.9 µM (active); in [6], 65.6 µM (active) and 13.5 µM (active); in experiment [7], 34.1 µM (active) and 27.4 µM (active). Also, the result in experiment [2], in experiment [3], in experiment [4] and in experiment [8] was inactive.
Regarding `Cc1c(C)c2c(c(C)c1O)CCC(C)(COc1ccc(CC3SC(=O)NC3=O)cc1)O2` (centres undefined), the result in [9], in experiment [1], in [2], in [4], in [5] and in [7] was inactive.
As for `CCN(CC)CCOc1ccc(C(=C(Cl)c2ccccc2)c2ccccc2)cc1`, the result in [9], in experiment [3], in experiment [4], in experiment [6] and in [10] was inactive.
Consider `CC(=O)O[C@]1(C(C)=O)CC[C@H]2[C@@H]3C=C(Cl)C4=CC(=O)[C@@H]5C[C@@H]5[C@]4(C)[C@H]3CC[C@@]21C`, for which the compound was called inactive in experiment [9], in experiment [4], in experiment [6] and in experiment [7].
